Results reported in PubChem BioAssay AID1063 (University of Pittsburgh Molecular Library Screening Center, 2008).
Screen size: about 200,000 compounds; about 18,000 (9%) were called active. No stated cut-off is given here; in the data, active means inhibition above about 50%; inactive means the rest. This excerpt belongs to a sample that is enriched for actives.

test: Leishmania major promastigote growth inhibition, primary screen (AID 1063); settings: Leishmania major promastigotes, resazurin fluorescence viability; at 10 µM; hits give high values;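 further: promastigotes grown with compound for 44 hours at 28 °C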

SMILES	inhibition
Cc1cccc(-n2c(N)c(C(=O)N3CCN(C)CC3)sc2=S)c1	9.91% (inactive)
CC1CCCN(Cc2nc3c(c(=O)n(C)c(=O)n3C)n2CC(=O)c2ccccc2)C1 (centres undefined)	22.4% (inactive)
CCOC(=O)C1=C(CC)OC(N)=C(C#N)C1c1ccc(F)cc1F (centres undefined)	11.4% (inactive)
O=C(NCCN1CCOCC1)c1c(F)c(F)c(F)c(F)c1F	-4.01% (inactive)
CC(C)(C)N(CC#CCC(O)(c1ccccc1)C1CCCC1)CCO (centres undefined)	3.46% (inactive)
O=C(NCCc1ccccc1)c1ccc(OCCOc2ccccc2)cc1	-1.38% (inactive)
COc1cccc(NC(=S)N(Cc2ccc(C)cc2)Cc2ccccn2)c1	94.4% (active)
O=C(c1ccccc1)N1CCN(c2ccc([N+](=O)[O-])c(NCc3ccco3)c2)CC1	65.6% (active)
COc1ccc(Nc2nc(-c3ccccc3)cs2)cc1	-2.02% (inactive)
NC(=O)Cc1nc2scc(-c3ccc(Cl)cc3)c2c(=O)[nH]1	5.26% (inactive)
CCOc1cc(CNCCN(C)C)c(Cl)cc1OCC(=O)NCCc1ccccc1	99% (active)
Cc1cccc(N2CCN(C(=O)c3ccccc3NC(=O)C3CCCCC3C(=O)O)CC2)c1 (centres undefined)	-7.46% (inactive)
Cc1cc(C)c2c(NC(=O)C3CC3)nn(C)c2n1	-2.35% (inactive)
Cc1ccsc1C(=O)OCC(=O)c1cc(C)n(CC2CCCO2)c1C (centres undefined)	-1.1% (inactive)
COC(C(=O)NCc1ccccc1C)c1ccccc1 (centres undefined)	-3.9% (inactive)
CSc1nc2nc(-c3cccc(C(F)(F)F)c3)ccn2n1	-7.55% (inactive)
Cc1cc(C(F)F)n2nc(C(=O)Nc3ccc(S(=O)(=O)NC45CC6CC(CC(C6)C4)C5)cc3)nc2n1	99% (active)
CCOc1cc(NC(=S)NCCCOC)c(OCC)cc1NC(=O)c1ccco1	36.4% (inactive)
Cc1cccc(C(=O)OCC(=O)NCC(C)C)c1O	-1.6% (inactive)
CCOc1ccccc1C(=O)NC1CC2CCCC(C1)N2Cc1ccccc1 (centres undefined)	16% (inactive)

SMILES	inhibition
CCn1c(=O)cc(OCC(=O)NCCCN2CCN(c3cccc(Cl)c3)CC2)c2ccccc21	23.9% (inactive)
O=C(CCN1C(=O)c2ccccc2C1=O)NCCCn1ccnc1	-10.1% (inactive)
CCOc1ccc(N2C(=O)CN(c3cccc4ccccc34)C2=S)cc1	-2.38% (inactive)
Cn1cnc([N+](=O)[O-])c1Sc1ccccc1	51.5% (active)
Cc1ccc(C(=O)NC(=S)NCc2cccnc2)cc1	2.7% (inactive)
CC(OC(=O)CCc1nc(=O)c2ccccc2n1C)C(=O)NCc1ccc2c(c1)OCO2 (centres undefined)	-3.8% (inactive)
CCCCC(=O)Nc1nc(C)c(-c2csc(Nc3ccc(Cl)cc3)n2)s1	27% (inactive)
CCOc1cccc(/C=N/N2C(=O)CSC2=S)c1O	2.44% (inactive)
CCC(C)NC(=O)/C=C/c1ccc(S(=O)(=O)NCc2ccco2)cc1 (centres undefined)	9.36% (inactive)
O=C(Nc1cccnc1)c1ccc(Cl)c([N+](=O)[O-])c1	1.22% (inactive)
Cc1ccc2c(c1)N(CC(=O)N(Cc1ccccn1)Cc1ccco1)C(=O)C(C(C)C)O2 (centres undefined)	75.7% (active)
COCCNC(=O)c1ccccc1NS(=O)(=O)c1ccc(C)c([N+](=O)[O-])c1	54.5% (active)
CCOC(=O)c1cccc(NC(=O)CCOc2ccccc2)c1	9.18% (inactive)
COCCNC(=O)CCCn1c(=O)c2ccccc2n(Cc2cccc([N+](=O)[O-])c2)c1=O	4.7% (inactive)
CCc1ccc(/C=C2\SC(N3CCOCC3)=NC2=O)cc1	12.3% (inactive)
COc1cc(S(=O)(=O)N(Cc2cccs2)C2CC2)ccc1-n1cnnn1	99.8% (active)
CCOCCCn1c(NN)nc2ccccc2c1=O	-5.56% (inactive)
C=CCn1c(CSc2nc3ccccc3s2)nnc1SCC(=O)NCc1ccco1	-0.85% (inactive)
O=C(Cc1ccc(Cl)c(Cl)c1)Nc1ccc(SC(F)F)cc1	4.28% (inactive)
Fc1cccc(CSc2nnc3ccc(-c4ccncc4)nn23)c1	10.7% (inactive)

SMILES	inhibition
COc1ccc(CS(=O)/C(Cl)=C(/Cl)C(=O)Nc2ccc(OC)nc2)cc1 (centres undefined)	101% (active)
C=CCn1c(CC(=O)Nc2cccc(OC)c2)nnc1SCC(=O)NC1CCCCC1	-2.71% (inactive)
Cc1cc(C(=O)CC#N)c(C)n1-c1c(C)n(C)n(-c2ccccc2)c1=O	-0.96% (inactive)
O=C1COc2ccc(C(=O)COC(=O)c3cccnc3Cl)cc2N1	11% (inactive)
O=C(CN1CCCCCC1)NCCN1C(=O)S/C(=C\c2ccccc2Cl)C1=O	1.89% (inactive)
COc1ccc(NC(=O)c2ccccc2CC[N+](=O)[O-])cc1	13.1% (inactive)
CC(=O)C1C(c2cccc(Oc3ccccc3)c2)NC(=O)NC1(O)C(F)(F)F (centres undefined)	-1.39% (inactive)
Clc1ccc(C2=CSC3=Nc4cccc5cccc(c45)N23)cc1	99.4% (active)
CC(=O)N1CCc2cc(Br)cc(S(=O)(=O)CCC(=O)Nc3c(C)n(C)n(-c4ccccc4)c3=O)c21	-1.11% (inactive)
CC(C)c1nc2sc3c(c2c(=O)n1N)CC(C)(C)OC3	-0.56% (inactive)
O=C1OCC2=C1C(c1ccccc1)CC(=O)N2c1cccc(F)c1 (centres undefined)	7.11% (inactive)
CCOC(=O)CSc1nc2c(c(=O)n(C)c(=O)n2C)n1Cc1ccccc1F	-9.26% (inactive)
COc1cccc(NC(=O)c2ccc3c(SCC(=O)O)c4c(nc3c2)CCCC4)c1	7.5% (inactive)
Cc1cccc(N=Nc2c(C)[nH]n(-c3ccccc3)c2=O)c1	-1.61% (inactive)
CSc1ccc(C(=O)C2CCCN(C(=O)c3ccc(C)nc3)C2)cc1 (centres undefined)	-4.42% (inactive)
CCCOc1ccc(C(=O)C(CCC(CNCC)C(=O)c2ccc(OCCC)cc2)CNCC)cc1 (centres undefined)	100% (active)
O=C(CC1Nc2ccccc2NC1=O)Nc1ccccc1NC(=O)CC1Nc2ccccc2NC1=O (centres undefined)	-4.12% (inactive)
COc1cccc2sc(Nc3nc(C)c(C(C)=O)s3)nc12	98.4% (active)
O=C(CSc1ccccc1F)NC1CCS(=O)(=O)C1 (centres undefined)	1.43% (inactive)
